Screening data (PubChem BioAssay)
This excerpt belongs to a sample that is enriched for hits.
Tg IFNy HTS: inhibitors of Toxoplasma gondii growth with IFN-gamma; Toxoplasma gondii growth in IFN-gamma-treated host cells; stronger effect = lower value; hit rate 3.8% among 69,000; activity change, negative = inhibition, % (concentration not given with the values); in the data active means activity change below about -70%, passing the limit was not always enough;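 further: host cells are HeLa cells infected with Toxoplasma gondii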
Starred values were filed as active, the others as inactive; ! = not active in a repeat.

Screening C[CH2][Hg][S]c1ccccc1C(=O)O returned Tg IFNy HTS -73*!.
`CCSc1nnc([C@@H](N)Cc2ccccc2)o1` gave Tg IFNy HTS -9.
Screening CC(=O)O[C@H]1C(=O)[C@@]2(C)C([C@H](OC(=O)c3ccccc3)[C@]3(O)C[C@H](O)C(C)=C1C3(C)C)[C@]1(OC(C)=O)CO[C@@H]1C[C@@H]2O (stereo not given in full) returned Tg IFNy HTS -74*.
`COCCN1C[C@H]2[C@@H](OC)CCN(C(=O)COc3ccccc3)[C@H]2C1` gave Tg IFNy HTS -2.
For CSc1ccccc1C(=O)C1CCCN(Cc2cc(C(C)C)n[nH]2)C1 (stereo not given) the results were Tg IFNy HTS 9.
For CN(C)c1ccc(/C=C/C(=O)C2C(=O)N(C)C3(C)CC2c2ccccc2O3)cc1 (stereo not given) the results were Tg IFNy HTS -45.
O=C(c1cccc2ccnn12)N1C[C@H]2C[C@@H](C1)c1cccc(=O)n1C2 was read as Tg IFNy HTS 6.
Screening CC[C@H]1CN2CCC1C[C@@H]2[C@H](O)c1ccnc2ccc(OC)cc12 (stereo not given in full) returned Tg IFNy HTS -79*.
For O=C(Nc1ccccc1Cl)c1cc2cccnc2n(Cc2ccc(F)cc2)c1=O the results were Tg IFNy HTS 46.
For CC(C)(O)[C@H]1O[C@H]2CC[C@@]3(C)[C@@](O)(CC[C@H]4Cc5c([nH]c6ccccc56)[C@@]43C)C2=CC1=O the results were Tg IFNy HTS 88.
For C[N+]1(C)C2CCC1CC(OC(=O)C(CO)c1ccccc1)C2 (stereo not given) the results were Tg IFNy HTS 23.
CCOC1C2CCC1N(Cc1cccc(C)n1)CCO2 (stereo not given) was read as Tg IFNy HTS -17.
`O=C(NCc1ccc(F)cc1)c1c(O)c2cccnc2n(Cc2ccccc2)c1=O` gave Tg IFNy HTS -99*.
Cc1cc(C)c(NC(=O)c2cc3cccnc3n(Cc3ccccc3F)c2=O)c(C)c1 was read as Tg IFNy HTS -83*.
For CCCCCNC(=O)c1cc2cccnc2n(Cc2ccc(F)cc2)c1=O the results were Tg IFNy HTS -40.
`CO[C@@H]1CCN(C(=O)c2cc(C)on2)[C@H]2CN(CC3CC3)C[C@@H]12` gave Tg IFNy HTS -11.
Screening O=c1[nH]c2c(c(=O)n1C1CCCCC1)CCC2 returned Tg IFNy HTS -7.
Screening c1ccc(CN2CCO[C@H]3[C@H]2CC[C@H]3OCc2cccnc2)nc1 returned Tg IFNy HTS 9.
`c1cnc(N2CC[C@@H]3CN(Cc4ccncc4)CCO[C@H]3C2)nc1` gave Tg IFNy HTS -42.
`CC(C)NC(=O)[C@H]1COC[C@H]2CN(Cc3ccncc3)C[C@@H]21` gave Tg IFNy HTS -35.
Screening Cc1ccc(CN2C3CCC2CC(O)(Cn2nc(-c4ccccc4)ccc2=O)C3)o1 (stereo not given) returned Tg IFNy HTS 36.
C[C@]12CCC3C(CC[C@H]4CC(=O)CC[C@]34C)C1CCC2=O (stereo not given in full) was read as Tg IFNy HTS 20.
CCN1CCc2c(COCC(=O)N3CCCC3)cncc2C1 was read as Tg IFNy HTS -9.
For CN1CC(CNC(=O)OCc2ccccc2)CC2c3cccc4c3c(cn4C)CC21 (stereo not given) the results were Tg IFNy HTS 5.
Screening Cc1cccnc1NCCNC(=O)C1CC2(CCNCC2)CN1 (stereo not given) returned Tg IFNy HTS 3.
Screening Cc1ccc(CN2C[C@@H]3OCCN(Cc4c(C)noc4C)[C@H]3C2)s1 returned Tg IFNy HTS -8.
Screening Cc1ccc(NC(=O)c2cc3cccnc3n(Cc3ccccc3)c2=O)cc1F returned Tg IFNy HTS 269.
For CCc1cn[nH]c1C1CCNCC1 the results were Tg IFNy HTS 17.
Screening O=C(NCc1ccco1)c1cc2cccnc2n(Cc2ccc(F)cc2)c1=O returned Tg IFNy HTS -95*.
Screening NS(=O)(=O)c1ccc(CCNC(=O)c2cc3cccnc3n(Cc3ccccc3)c2=O)cc1 returned Tg IFNy HTS -62.
`C[C@@H]1O[C@@H](O[C@H]2C[C@@H](O)[C@]3(CO)[C@H]4[C@H](O)C[C@]5(C)[C@@H](C6COC(=O)C6)CC[C@]5(O)[C@@H]4CC[C@]3(O)C2)[C@H](O)[C@H](O)[C@H]1O` (stereo not given in full) gave Tg IFNy HTS -99*.
`Fc1ccc(C(OCCN2CCN(C/C=C/c3ccccc3)CC2)c2ccc(F)cc2)cc1` gave Tg IFNy HTS -81*!.
Cc1ccc2c(c1)Cc1c(C(=O)NN3CCCCC3)nn(-c3ccc(Cl)cc3Cl)c1-2 was read as Tg IFNy HTS -75*!.
O=C(Nc1ccccc1C(F)(F)F)c1cc2cccnc2n(Cc2ccc(F)cc2)c1=O was read as Tg IFNy HTS -34.
Screening CC(=O)NC1CCSC1=O (stereo not given) returned Tg IFNy HTS -78*!.
For CC1(n2cc(C3=CCN(Cc4ncccn4)CC3)cn2)CCS(=O)(=O)C1 (stereo not given) the results were Tg IFNy HTS 0.
`Cc1oc(-c2ccccc2)nc1CN1C(=O)CN=C(c2ccc(F)cc2)c2c1sc(C)c2C` gave Tg IFNy HTS -40.
`COc1ccccc1CNC(=O)c1cc2cccnc2n(Cc2ccccc2)c1=O` gave Tg IFNy HTS 24.
C=C1CC2C(CC[C@]3(C)C(=O)CCC23)[C@@]2(C)C=CC(=O)C=C12 (stereo not given in full) was read as Tg IFNy HTS 17.
CC(C)(C)c1cc(C=C(C#N)C#N)cc(C(C)(C)C)c1O was read as Tg IFNy HTS -80*.
For CC(C)CCCC1(C)C=Cc2c(O)c3c(c(CCC(C)C)c2O1)OC12C(CC4CC1C(C)(C)OC2(CCC(C)C(=O)O)C4O)C3=O (stereo not given) the results were Tg IFNy HTS 4.
COC(=O)[C@H]1[C@H](CO)[C@H]2Cn3c(ccc(-c4ccc(F)cc4)c3=O)[C@@H]1N2C(=O)c1ccccc1F was read as Tg IFNy HTS 3.
`CN1C(=O)COc2c(C(=O)NC3CN4CCC3CC4)cc(Cl)cc21` (stereo not given) gave Tg IFNy HTS 10.
O=C(NCc1ccc(Cl)cc1)c1cc2cccnc2n(Cc2ccccc2F)c1=O was read as Tg IFNy HTS 108.
For Cc1nc(COC[C@@]23COC[C@@H]2CN(Cc2ccccn2)C3)cs1 the results were Tg IFNy HTS 5.
`CCCCC(CC)COC(=O)c1ccccc1C(=O)OCC(CC)CCCC` (stereo not given) gave Tg IFNy HTS 8.
c1cncc(-n2cccc2CN2CCC3(CCNCC3)C2)c1 was read as Tg IFNy HTS -1.
Screening CC(C)[N+](C)(CCC(C(N)=O)(c1ccccc1)c1ccccc1)C(C)C returned Tg IFNy HTS 16.
